Measurements reported in the supplement of paper PMC10849652.
Targets with a hit are over-represented here; the source holds about 7,900 in all. About 0.6% of all pairs of compound and target were hits. Unmarked numbers belong to inactive results.

What was measured:
Assay in all cases: log2 fold change, soluble protein after heating vs DMSO (PISA); higher = thermal stabilisation; K562 cells, 10 uM, 30 min; active = over 0.2 and 3.5 SD of the protein, either way, in both replicates (recomputed)
[1] = compound: CC[C@@H]1C(=O)N(C)c2cnc(Nc3ccc(C(=O)NC4CCN(C)CC4)cc3OC)nc2N1C1CCCC1
Outline: (§1)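 Values are thermal stability changes relative to control samples and are taken from duplicates. They are stated as log2 fold changes. Before quantification by TMTpro 16plex LC-MS/MS with equalised channel sums, K562 cells at 2×10^6 cells/mL were treated with 10 μM compound for 30 min, heated in aliquots for 3 min across 48°C-58°C, pooled, extracted in PBS with 0.5% NP-40 at 4°C, and centrifuged at 21,000xg for 90 min to give the soluble supernatant.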

volasertib = compound: CC[C@@H]1C(=O)N(C)c2cnc(Nc3ccc(C(=O)N[C@H]4CC[C@H](N5CCN(CC6CC6)CC5)CC4)cc3OC)nc2N1C(C)C [volasertib]
Outline: as §1

[2] = compound: CC[C@H](C)N1C=C(C2=C(C=C(C=C21)C3=CN=C(C=C3)N4CCNCC4)C(=O)NCC5=C(C=C(NC5=O)C)C)C
Outline: as §1

epoxomicin = compound: CC[C@H](C)[C@@H](C(=O)N[C@@H]([C@@H](C)O)C(=O)N[C@@H](CC(C)C)C(=O)[C@]1(CO1)C)NC(=O)[C@H]([C@@H](C)CC)N(C)C(=O)C [epoxomicin]
Outline: as §1

[3] = compound: CCn1c(C(=O)N(C2CC2)C2CC2)cc2c3c(ncn3C)c(Nc3cc(C)n(C)n3)nc21
Outline: as §1

[4] = compound: CCn1cc(-c2ccnc3[nH]c(-c4cccc(CN(C)C)c4)cc23)c(-c2ccc(NC(=O)N(C)C)cc2)n1
Outline: as §1

[5] = compound: CN(C)CC(=O)Nc1ccc2[nH]c(=O)c3ccccc3c2c1
Outline: as §1

rosiglitazone = compound: CN(CCOC1=CC=C(C=C1)C[C@H]2C(=O)NC(=O)S2)C3=CC=CC=N3 (racemic) [rosiglitazone]
Outline: as §1

[6] = compound: CN1C2=C(C3=C1C(=O)N(N=C3)CC4=CC(=CC=C4)N)SC(=C2)S(=O)C
Outline: as §1

[7] = compound: CN1CCC(CNc2ccc3ncc(-c4cccc(OC(F)(F)F)c4)n3n2)CC1
Outline: as §1

Sequence of UniProt Q9BW92 (Q9BW92 whole entry, looked up): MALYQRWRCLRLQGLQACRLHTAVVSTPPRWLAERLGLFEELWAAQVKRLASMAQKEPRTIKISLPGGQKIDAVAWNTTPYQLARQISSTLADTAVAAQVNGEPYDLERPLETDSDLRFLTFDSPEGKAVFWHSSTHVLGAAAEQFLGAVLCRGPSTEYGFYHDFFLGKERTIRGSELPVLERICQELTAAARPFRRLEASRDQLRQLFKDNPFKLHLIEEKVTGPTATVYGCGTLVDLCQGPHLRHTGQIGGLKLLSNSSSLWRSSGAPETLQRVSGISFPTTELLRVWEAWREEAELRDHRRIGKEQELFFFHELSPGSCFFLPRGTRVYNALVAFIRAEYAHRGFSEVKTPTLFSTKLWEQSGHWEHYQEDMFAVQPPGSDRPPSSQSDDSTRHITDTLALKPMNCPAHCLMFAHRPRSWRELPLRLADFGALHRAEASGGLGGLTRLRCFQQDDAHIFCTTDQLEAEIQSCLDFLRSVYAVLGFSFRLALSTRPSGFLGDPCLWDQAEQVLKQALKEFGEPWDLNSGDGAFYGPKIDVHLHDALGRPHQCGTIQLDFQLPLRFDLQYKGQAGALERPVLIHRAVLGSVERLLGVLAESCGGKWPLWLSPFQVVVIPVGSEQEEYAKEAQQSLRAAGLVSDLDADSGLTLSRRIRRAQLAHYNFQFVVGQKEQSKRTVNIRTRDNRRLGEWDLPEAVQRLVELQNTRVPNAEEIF
Sequence of UniProt Q6P1M0 (Q6P1M0 whole entry, looked up): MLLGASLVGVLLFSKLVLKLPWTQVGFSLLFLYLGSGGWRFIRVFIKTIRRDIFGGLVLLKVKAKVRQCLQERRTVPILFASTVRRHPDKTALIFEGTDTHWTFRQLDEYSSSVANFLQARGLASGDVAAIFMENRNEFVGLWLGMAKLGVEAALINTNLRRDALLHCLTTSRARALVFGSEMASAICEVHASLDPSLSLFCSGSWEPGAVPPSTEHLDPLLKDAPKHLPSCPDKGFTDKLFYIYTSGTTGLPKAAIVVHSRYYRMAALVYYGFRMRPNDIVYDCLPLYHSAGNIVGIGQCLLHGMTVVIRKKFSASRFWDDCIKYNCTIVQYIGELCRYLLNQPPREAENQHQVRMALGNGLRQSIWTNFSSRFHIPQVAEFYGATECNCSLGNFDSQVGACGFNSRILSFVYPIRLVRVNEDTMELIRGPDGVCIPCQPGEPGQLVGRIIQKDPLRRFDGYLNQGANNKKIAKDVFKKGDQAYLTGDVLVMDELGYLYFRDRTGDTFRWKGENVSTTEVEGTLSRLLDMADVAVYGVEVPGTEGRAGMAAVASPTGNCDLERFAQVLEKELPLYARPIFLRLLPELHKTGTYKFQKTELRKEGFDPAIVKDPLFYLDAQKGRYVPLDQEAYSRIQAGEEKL
Sequence of UniProt P30626 (P30626 whole entry, looked up): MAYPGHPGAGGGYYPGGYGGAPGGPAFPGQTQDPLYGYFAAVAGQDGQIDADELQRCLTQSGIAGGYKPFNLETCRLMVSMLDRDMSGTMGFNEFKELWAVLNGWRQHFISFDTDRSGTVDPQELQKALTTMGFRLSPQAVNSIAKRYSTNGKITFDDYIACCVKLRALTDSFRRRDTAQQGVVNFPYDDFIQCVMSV
Sequence of UniProt P12235 (P12235 whole entry, looked up): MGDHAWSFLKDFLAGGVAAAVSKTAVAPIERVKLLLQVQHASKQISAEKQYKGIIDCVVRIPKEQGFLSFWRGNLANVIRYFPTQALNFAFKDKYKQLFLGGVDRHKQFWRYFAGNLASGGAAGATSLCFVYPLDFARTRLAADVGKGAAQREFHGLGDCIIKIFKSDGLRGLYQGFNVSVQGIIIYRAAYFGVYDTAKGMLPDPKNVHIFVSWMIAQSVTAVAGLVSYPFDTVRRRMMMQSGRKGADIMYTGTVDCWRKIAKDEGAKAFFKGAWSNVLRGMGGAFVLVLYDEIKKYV
Sequence of UniProt O43815 (O43815 whole entry, looked up): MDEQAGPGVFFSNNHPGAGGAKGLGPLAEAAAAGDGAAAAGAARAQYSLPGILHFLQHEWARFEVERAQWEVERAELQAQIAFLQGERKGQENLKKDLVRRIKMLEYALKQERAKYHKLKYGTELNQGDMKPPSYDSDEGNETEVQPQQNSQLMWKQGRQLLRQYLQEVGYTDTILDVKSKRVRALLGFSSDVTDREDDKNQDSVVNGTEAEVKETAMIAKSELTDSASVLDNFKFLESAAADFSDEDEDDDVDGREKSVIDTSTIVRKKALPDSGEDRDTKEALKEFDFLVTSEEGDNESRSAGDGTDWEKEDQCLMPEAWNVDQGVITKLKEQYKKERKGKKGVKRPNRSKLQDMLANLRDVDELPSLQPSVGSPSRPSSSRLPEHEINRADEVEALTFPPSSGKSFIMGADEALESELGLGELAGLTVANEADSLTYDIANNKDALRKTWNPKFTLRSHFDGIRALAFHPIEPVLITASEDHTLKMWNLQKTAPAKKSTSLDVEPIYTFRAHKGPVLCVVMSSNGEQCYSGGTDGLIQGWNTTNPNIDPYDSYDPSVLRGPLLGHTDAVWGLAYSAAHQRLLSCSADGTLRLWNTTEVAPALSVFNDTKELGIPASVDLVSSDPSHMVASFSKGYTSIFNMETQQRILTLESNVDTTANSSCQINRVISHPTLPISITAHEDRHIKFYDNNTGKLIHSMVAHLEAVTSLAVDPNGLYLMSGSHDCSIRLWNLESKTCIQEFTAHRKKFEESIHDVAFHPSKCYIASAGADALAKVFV
Sequence of UniProt Q15833 (Q15833 whole entry, looked up): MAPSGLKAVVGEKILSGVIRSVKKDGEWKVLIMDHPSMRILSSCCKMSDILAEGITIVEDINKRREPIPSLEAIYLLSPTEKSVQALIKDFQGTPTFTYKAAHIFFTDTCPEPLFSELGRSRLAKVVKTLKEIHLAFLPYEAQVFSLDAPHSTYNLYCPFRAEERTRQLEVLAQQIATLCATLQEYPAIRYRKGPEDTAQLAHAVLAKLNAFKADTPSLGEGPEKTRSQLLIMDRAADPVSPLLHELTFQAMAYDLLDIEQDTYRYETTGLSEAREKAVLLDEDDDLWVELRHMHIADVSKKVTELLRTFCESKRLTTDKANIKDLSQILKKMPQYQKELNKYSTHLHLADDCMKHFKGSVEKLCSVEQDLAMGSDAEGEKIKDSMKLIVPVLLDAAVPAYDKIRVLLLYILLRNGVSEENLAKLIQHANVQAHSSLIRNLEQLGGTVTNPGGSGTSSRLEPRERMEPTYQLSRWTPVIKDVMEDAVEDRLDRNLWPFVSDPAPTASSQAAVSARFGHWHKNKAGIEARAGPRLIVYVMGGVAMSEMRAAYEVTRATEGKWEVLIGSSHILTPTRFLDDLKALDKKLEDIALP
Sequence of UniProt Q9NZ01 (Q9NZ01 whole entry, looked up): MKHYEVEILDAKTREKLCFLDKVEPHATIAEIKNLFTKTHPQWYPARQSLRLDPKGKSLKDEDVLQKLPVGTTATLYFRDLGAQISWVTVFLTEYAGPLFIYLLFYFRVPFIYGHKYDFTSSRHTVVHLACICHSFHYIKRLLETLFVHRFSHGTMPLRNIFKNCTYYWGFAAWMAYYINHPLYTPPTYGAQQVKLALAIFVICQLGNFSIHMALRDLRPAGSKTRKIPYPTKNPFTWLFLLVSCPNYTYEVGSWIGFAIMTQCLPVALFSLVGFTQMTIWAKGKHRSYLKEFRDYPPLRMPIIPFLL
Sequence of UniProt Q96DI7 (Q96DI7 whole entry, looked up): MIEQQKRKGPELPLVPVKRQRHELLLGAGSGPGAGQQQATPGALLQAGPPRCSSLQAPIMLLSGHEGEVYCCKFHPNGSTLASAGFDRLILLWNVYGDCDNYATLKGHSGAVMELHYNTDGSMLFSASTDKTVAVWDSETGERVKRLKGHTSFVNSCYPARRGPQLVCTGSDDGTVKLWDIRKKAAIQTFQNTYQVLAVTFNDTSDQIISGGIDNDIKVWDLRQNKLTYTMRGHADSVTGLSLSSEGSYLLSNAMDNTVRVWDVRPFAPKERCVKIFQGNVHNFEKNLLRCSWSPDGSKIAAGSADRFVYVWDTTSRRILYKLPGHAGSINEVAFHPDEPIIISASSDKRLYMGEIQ
Sequence of UniProt Q92544 (Q92544 whole entry, looked up): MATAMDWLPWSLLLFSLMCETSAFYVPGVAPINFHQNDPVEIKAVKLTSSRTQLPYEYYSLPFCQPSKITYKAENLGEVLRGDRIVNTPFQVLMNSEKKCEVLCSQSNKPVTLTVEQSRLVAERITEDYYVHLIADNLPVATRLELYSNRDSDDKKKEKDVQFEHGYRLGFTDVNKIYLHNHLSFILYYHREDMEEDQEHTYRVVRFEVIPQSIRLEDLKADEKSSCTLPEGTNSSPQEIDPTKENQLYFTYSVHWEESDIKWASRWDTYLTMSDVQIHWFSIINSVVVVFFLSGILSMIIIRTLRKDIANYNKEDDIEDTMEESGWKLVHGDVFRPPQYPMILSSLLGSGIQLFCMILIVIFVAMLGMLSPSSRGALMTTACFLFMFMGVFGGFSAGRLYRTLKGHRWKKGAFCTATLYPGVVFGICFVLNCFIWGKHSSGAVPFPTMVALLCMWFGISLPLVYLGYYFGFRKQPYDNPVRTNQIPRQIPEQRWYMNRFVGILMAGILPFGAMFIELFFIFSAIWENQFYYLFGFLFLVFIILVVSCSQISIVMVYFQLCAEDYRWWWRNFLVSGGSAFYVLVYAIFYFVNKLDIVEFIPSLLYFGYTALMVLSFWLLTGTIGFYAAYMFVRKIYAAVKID
Sequence of UniProt Q969G3 (Q969G3 whole entry, looked up): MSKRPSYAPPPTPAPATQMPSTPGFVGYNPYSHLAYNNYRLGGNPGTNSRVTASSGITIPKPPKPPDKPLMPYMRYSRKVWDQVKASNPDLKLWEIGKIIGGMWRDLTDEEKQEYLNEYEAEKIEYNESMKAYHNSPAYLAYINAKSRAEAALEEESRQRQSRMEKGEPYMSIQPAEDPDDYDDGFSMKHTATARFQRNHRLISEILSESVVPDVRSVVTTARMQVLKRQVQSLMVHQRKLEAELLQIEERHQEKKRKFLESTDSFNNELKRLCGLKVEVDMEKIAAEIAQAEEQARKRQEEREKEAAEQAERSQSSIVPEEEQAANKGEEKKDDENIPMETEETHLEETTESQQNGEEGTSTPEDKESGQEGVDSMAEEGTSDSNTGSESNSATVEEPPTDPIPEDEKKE

Row | Target | log2 fold change [1] | log2 fold change (volasertib) | log2 fold change [2] | log2 fold change (epoxomicin) | log2 fold change [3] | log2 fold change [4] | log2 fold change [5] | log2 fold change (rosiglitazone) | log2 fold change [6] | log2 fold change [7]
1 | SSX2 (UniProt Q16385) | -0.046 | -0.102 | 0.071 | 0.131 | 0.007 | -0.036 | 0.007 | 0.045 | -0.06 | 0.021
2 | SURF1 (UniProt Q15526) | -0.085 | -0.274 (active) | -0.055 | 0.012 | -0.013 | -0.059 | 0.013 | 0.035 | -0.016 | -0.311 (active)
3 | TATDN2 (UniProt Q93075) | 0.071 | -0.008 | 0.104 | -0.096 | 0.044 | -0.071 | -0.098 | 0.082 | 0.046 | -0.076
4 | TFAM (UniProt Q00059) | 0.058 | 0.059 | 0.007 | -0.053 | 0.035 | 0.062 | -0.074 | -0.017 | 0.098 | 0.049
5 | SLC25A4 (UniProt P12235) | -0.012 | 0.06 | -0.024 | 0.009 | 0.034 | 0.037 | -0.053 | -0.001 | -0.038 | -0.001
6 | SLC25A42 (UniProt Q86VD7) | -0.025 | 0.039 | -0.028 | 0 | 0.019 | 0.002 | -0.021 | 0.025 | 0.022 | 0.022
7 | TM9SF4 (UniProt Q92544) | -0.225 | -0.484 (active) | 0.024 | -0.055 | 0.035 | 0.052 | 0.001 | 0.082 | -0.05 | -0.084
8 | SPG21 (UniProt Q9NZD8) | -0.082 | -0.615 (active) | 0.065 | 0.315 (active) | -0.013 | 0.037 | 0.018 | 0.123 | -0.098 | -0.21
9 | TK1 (UniProt P04183) | 0.039 | 0.062 | -0.039 | 0.084 | -0.015 | 0.001 | -0.009 | 0 | -0.075 | -0.046
10 | TAOK1 (UniProt Q7L7X3) | 0.03 | -0.019 | 0.029 | -0.02 | -0.008 | -0.024 | 0 | 0.032 | 0.017 | -0.262 (active)
11 | TELO2 (UniProt Q9Y4R8) | -0.083 | -0.359 (active) | -0.017 | -0.093 | -0.031 | 0.005 | 0.123 | 0.036 | 0.154 | -0.052
12 | SLC27A4 (UniProt Q6P1M0) | -0.048 | -0.473 (active) | 0.03 | -0.064 | -0.014 | -0.036 | 0.04 | 0.066 | -0.051 | -0.158
13 | SOAT1 (UniProt P35610) | -0.017 | 0.053 | -0.094 | 0.029 | 0.009 | 0.013 | -0.04 | -0.016 | -0.051 | -0.09
14 | TAOK3 (UniProt Q9H2K8) | -0.005 | -0.083 | 0.058 | 0.007 | 0.007 | -0.019 | 0.059 | 0.001 | -0.067 | -0.059
15 | SLC27A2 (UniProt O14975) | -0.094 | -0.408 (active) | 0 | -0.05 | 0.277 (active) | -0.064 | 0.016 | -0.032 | -0.092 | 0.313 (active)
16 | SRI (UniProt P30626) | 0.008 | -0.111 | -0.013 | 0.393 (active) | 0.09 | -0.058 | 0.009 | 0.003 | -0.071 | 0.126
17 | SNRPD3 (UniProt P62318) | 0.194 | 0.134 | -0.058 | -0.037 | 0.005 | 0.058 | -0.07 | -0.047 | 0.001 | 0.198
18 | SNRNP40 (UniProt Q96DI7) | 0.067 | 0.059 | 0.026 | -0.05 | -0.018 | -0.033 | -0.012 | -0.001 | -0.029 | 0.261 (active)
19 | TJP1 (UniProt Q07157) | -0.023 | -0.166 | 0.022 | 0.007 | -0.023 | -0.052 | 0.012 | 0.019 | 0 | -0.071
20 | SMARCA5 (UniProt O60264) | -0.242 | -0.333 | 0.045 | 0.092 | -0.088 | -0.06 | 0.053 | -0.003 | 0.121 | 0.076
21 | TARS2 (UniProt Q9BW92) | -0.017 | -0.128 | 0.012 | 0.02 | 0.009 | -0.002 | -0.019 | 0.018 | -0.055 | -0.069
22 | SPR (UniProt P35270) | 0.02 | 0.165 | 0.013 | -0.054 | 0.412 (active) | 0.073 | 0.153 | 0.008 | -0.184 | 0.012
23 | TBC1D5 isoform 2 (UniProt Q92609) | -0.397 (active) | -0.854 (active) | 0.113 | 0.069 | -0.076 | -0.016 | 0.039 | 0.022 | 0.021 | -0.375 (active)
24 | SPTBN1 (UniProt Q01082) | 0.009 | -0.163 | 0.079 | -0.024 | -0.048 | 0.013 | 0.018 | 0.001 | 0.081 | 0.048
25 | SRSF9 (UniProt Q13242) | 0.189 | 0.414 | -0.004 | -0.421 | 0.097 | 0.323 | -0.106 | -0.07 | 0.506 | 0.364
26 | SMARCE1 (UniProt Q969G3) | -0.006 | -0.125 | 0.087 | -0.033 | -0.071 | 0.053 | -0.036 | -0.222 | 0.058 | -0.045
27 | STXBP2 isoform 3 (UniProt Q15833) | -0.015 | -0.217 | 0.138 | -0.006 | -0.083 | -0.025 | 0.02 | 0.096 | 0.116 | -0.072
28 | STRN (UniProt O43815) | -0.031 | -0.031 | 0.026 | 0.046 | 0.007 | -0.046 | 0.02 | 0.003 | -0.031 | 0.073
29 | TECR (UniProt Q9NZ01) | -0.116 | -0.24 (active) | 0.015 | 0.026 | 0.021 | -0.085 | 0.042 | 0.043 | -0.063 | -0.347 (active)
